Assay outcomes from PubChem.
UBC13 polyUb: blocks human UBC13 polyubiquitin chain formation; TR-FRET; P61088; 0.47% of 330,000 active; inhibition, % at 20 µM; in the data active means inhibition above about 45%, passing the limit was not always enough; inconclusive means no clear call, values can overlap the other calls
UHRF1 binding: UHRF1 methyl-DNA binding inhibition; inhibition, % at 4.4 µM; Q96T88; 0.75% of 370,000 active; UHRF1 binding to methylated oligo, TR-FRET; in the data active means inhibition above about 21%;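 further: UHRF1 SRA domain binding a hemimethylated CpG hairpin DNA probe; 0% = median of test compound wells and 100% = reference inhibitor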
MBD2 inh: blocks human MBD2 binding to methylated DNA; 0.31% of 370,000 active; Q9UBB5; inhibition, % at 4.4 µM; TR-FRET, MBD2 binding to methylated oligonucleotide; in the data active means inhibition above about 13%
Neddyl block: cullin neddylation inhibition | P61081+Q13564 | TR-FRET cullin neddylation, biochemical | calls only at 25 µM | 0.58% of 360,000 active; in the data active means inhibition above about 36%
Casp3 counter: counter-screen for UBC13 inhibitors: human caspase-3 inhibition. inhibition, % at 20 µM. shares compounds with UBC13 polyUb. 4% of 1,400 active. AID 488856. Recombinant caspase-3, Caspase-Glo 3/7 luminescence, 60 min;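 active means mean inhibition across replicates above about 26%, limit read from the data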;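 further: plate controls were DMSO with caspase-3 for no effect and DMSO wells lacking enzyme for full effect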
UBC13 confirm: human UBC13 polyubiquitin inhibition, confirmed. shares compounds with UBC13 polyUb. UBC13 polyubiquitination, TR-FRET, biochemical. inhibition, % at 10 µM. 68% of 1,400 active; in the data active means inhibition above about 45%; inconclusive means no clear call, values can overlap the other calls
An asterisk follows results filed as active; i = inactive; ? = inconclusive; . = no result given. A selection: hits, their analogues and other compounds. The true share with any hit is near 1.8%.

SMILES	UBC13 polyUb	UHRF1 binding	MBD2 inh	Neddyl block	Casp3 counter	UBC13 confirm
NC(=O)c1nsc(C(=O)N(c2cccc(F)c2)C(C(=O)NCC2CCCO2)c2c[nH]c3ccccc23)c1N (centres undefined)	79*	1	-1	i	0	87*
COc1ccccc1NC(=O)c1cc(S(=O)(=O)NCc2ccccc2)ccc1F	63*	3	4	i	0	75*
N/C(=N\OC(=O)CCC1CCCC1)c1ccc(Cl)cc1	-3	-2	3	i	.	.
Nc1ccccc1Sc1ccc(C(=O)c2ccccc2C(=O)O)cc1[N+](=O)[O-]	-20	9	-5	i	.	.
COc1cc(/C=N/NC(=O)CSCc2ccc([N+](=O)[O-])cc2)cc(OC)c1OC	86*	0	-2	i	0	103*
O=S(=O)(c1ccc(Cl)cc1)N1CCN(Cc2ccc(O)c3ncccc23)CC1	-26	-4	-1	i	.	.
CCC(C)[C@H]1CNCCN1CCc1cc(C(F)(F)F)cc(C(F)(F)F)c1 (some centres undefined)	60*	2	-2	i	-6	30
CCC(=O)N1CCc2cc(S(=O)(=O)NCCC(=O)NCc3ccc(F)cc3)ccc21	5	-1	-3	i	.	.
COCCNc1cc(C)c(C#N)c2nc3ccccc3n12	0	-2	-6	.	.	.
CCOC(=O)c1c(C)n(-c2ccc(C)cc2)c2ccc(OCC(O)CNCCCO)cc12 (centres undefined)	62*	-1	1	i	0	64*
CN(C)Cc1nc2ccccc2c(=O)n1Cc1nc(-c2cccc([N+](=O)[O-])c2)cs1	0	-3	-5	i	.	.
CC(C)=CCc1c(-c2ccc(O)cc2O)oc2cc3c(c(O)c2c1=O)C=CC(C)(C)O3	50*	.	.	.	0	2
Cc1cc(NC(=O)COC(=O)c2cc([N+](=O)[O-])ccc2N2CCOCC2)ccc1Br	-2	0	-1	i	.	.
O=c1/c(=C\c2cc([N+](=O)[O-])cc([N+](=O)[O-])c2O)sc2nc3ccccc3n12	-84	.	.	i	.	.
CN(Cc1ccc(Cl)c(Cl)c1)C(=O)c1cccc(S(=O)(=O)N2CCN(Cc3ccccc3)CC2)c1	86*	7	-3	i	2	104*
O=C(/C=C/c1cccc(F)c1)OCC(=O)c1ccc[nH]1	0	0	0	i	.	.
COc1cc2c(cc1OC)C(C)N(C(=O)c1ccc(C)o1)CC2 (centres undefined)	10	0	-1	i	.	.
COc1ccc(CCC(=O)OCC(=O)N(C)c2c(N)n(Cc3ccccc3)c(=O)[nH]c2=O)cc1	-3	2	1	i	.	.
C#CCOCCOCCOCCNc1nc(N2CCN(C(=O)[C@H](CCCCN)n3cc(CN)nn3)CC2)nc(N2CCN(C(=O)[C@H](CCC(=O)O)n3cc([C@@H](N)CCCCN)nn3)CC2)n1	105*	9	7	i	-3	114*
COC(=O)Cc1c(O)ccn(Cc2ccc(F)cc2)c1=O	-11	1	1	i	.	.
CC(=O)Nc1ccc(NC(=O)CSc2ncc(C(=O)Nc3ccc(Cl)cc3)c(=O)n2C)cc1	55*	.	.	i	97*	30
Cc1ccccc1C(=O)NCC(=O)NNC(=S)NC(=O)c1ccccc1	80*	-4	2	i	1	82*
COC(=O)C1=C(C)N(CC2CC2)C(=NCc2cccc(Cl)c2)N[C@H]1c1ccccc1	54*	1	-3	i	-2	31
Cc1ccc(S(=O)(=O)N(C)C[C@@H]2Oc3ncc(Br)cc3C(=O)N([C@H](C)CO)C[C@H]2C)cc1	.	4	1	i	.	.
Cc1ccc(C)c(NC(=O)Cn2c(=O)n(-c3ccc(CC(=O)NCC4CCCO4)cc3)c(=O)c3ccccc32)c1 (centres undefined)	7	0	1	.	.	.
SMILES	UBC13 polyUb	UHRF1 binding	MBD2 inh	Neddyl block	Casp3 counter	UBC13 confirm
CCOC(=O)N1CCC(NC(=O)c2cc(C)c3c(C)nn(-c4ccccc4)c3n2)CC1	45*	0	-2	i	-3	23
CN(C)CCCN(C(=O)c1ccc2c(c1)CCCC2)c1nc2ccc(Cl)cc2s1	65*	7	3	i	2	93*
CCCCCCCCCCCCCCCC[n+]1ccc(/C=N/O)cc1	91*	4	7	i	-2	88*
COc1ccc(-c2nn(-c3ccccc3)cc2/C=N/N=C(N)N)cc1OC	51*	2	-6	i	-5	67*
C/C(=N/NC(=O)CSc1nc2ccccc2n1C)c1ccc(O)cc1	0	-4	2	i	.	.
N[C@@H](CO)c1cn([C@@H](Cc2cc3ccccc3[nH]2)C(=O)N2CCNCC2)nn1	101*	2	-3	i	-2	107*
CC(OC(=O)Cn1[nH]c(=O)c2ccccc2c1=O)C(=O)Nc1cccc(Cl)c1 (centres undefined)	1	-2	-1	i	.	.
NC1=NC[C@H](CC2CCCCC2)N1CCc1cc(C(F)(F)F)cc(C(F)(F)F)c1	97*	-3	-1	i	-1	98*
FC(F)(F)c1cc(CO[C@@H]2CCCN[C@@H]2c2ccccc2)cc(C(F)(F)F)c1	58*	1	-9	i	2	55*
COc1cc(C(=O)N/N=C/c2ccc(OC(=O)c3ccccc3)c(OC)c2)ccc1O	-5	0	-4	i	.	.
CN(Cc1ccccc1)C(=O)CCSc1nc(-c2ccc3c(c2)OCO3)cc(C(F)(F)F)n1	46*	-1	5	.	-2	42
C=CCC(CC=C)(NC(=O)c1cccc(C)c1)c1ccccc1	14	0	0	i	.	.
COC(=O)c1cc(NC(=O)CC2CCCC2)cc(C(=O)OC)c1	6	1	3	i	.	.
C#CCOCCOCCOCCNc1nc(N2CCN(C(=O)[C@H](CCCCN)n3cc(CN)nn3)CC2)nc(N2CCN(C(=O)[C@H](CCCCN)n3cc(CN)nn3)CC2)n1	103*	20	1	i	-8	112*
N#Cc1nc(-c2cccc3ccccc23)oc1NCCN1CCCCC1	71*	-6	4	.	-1	91*
Cc1c(CCOC(=O)CC23CC4CC(CC(C)(C4)C2)C3)sc[n+]1CC(=O)c1ccccc1	63*	-4	-3	i	4	52*
Cc1ccc(S(=O)(=O)N2CCN(C(=O)COC(=O)/C=C/c3ccc(Cl)cc3)CC2)c(C)c1	.	1	-4	i	.	.
CC[C@@H](C)[C@@H]1CN([C@@H](CN2CCC[C@H]2CN2C(N)=NC[C@H]2CC(C)C)C(C)C)C(=N)N1CCCC1CCCC1	66*	-1	-1	i	3	58*
CC(C)CCN(C)C1CCN(C(=O)Nc2c(F)cccc2F)CC1	4	0	-2	i	.	.
C=CCn1c(=O)c(C(=O)Nc2ccc(C)cn2)c(O)c2ccccc21	55*	-2	0	i	3	30
CCCCN(CC)S(=O)(=O)c1ccc(C(=O)N(CCCN(C)C)c2nc3cc(C)cc(C)c3s2)cc1	80*	3	-2	i	0	102*
COc1ccccc1NC(=O)CNC(=O)c1ccccc1	4	2	0	i	.	.
Cc1ccccc1C(=O)NC(=S)NCc1ccccc1	7	-2	2	i	.	.
CCCCCC(=O)Nc1cccc(S(=O)(=O)NC2=NCCCCC2)c1	-7	10	-2	i	.	.
NC(=O)CCCn1c(C(=O)c2cc(Cl)c(N)c(Cl)c2)c2ccc([N+](=O)[O-])cc2[n+]1[O-]	82*	8	-5	i	1	78*
Cc1c(CCOC(=O)C23CC4CC(CC(C)(C4)C2)C3)sc[n+]1CC(=O)c1ccccc1	29	1	-1	i	.	.
